Source: the supplement of paper PMC10849652
Targets with a hit are over-represented here; the source holds about 8,800 in all. About 0.5% of all pairs of compound and target were hits. Unmarked numbers belong to inactive results.

Key:
Experiment in all cases: log2 fold change, soluble protein after heating vs DMSO (PISA); higher = thermal stabilisation; K562 lysate, 10 uM; active = over 0.2 and 3.5 SD of the protein, either way, in both replicates (recomputed)
[1] = compound: Cc1cn(-c2cc(NC(=O)c3ccc(C)c(Nc4nccc(-c5cccnc5)n4)c3)cc(C(F)(F)F)c2)cn1 [nilotinib]
Summary of the method: (§1)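 Values give the log-two fold change in thermal stability against solvent controls, from duplicates. Crude K562 extract at 1 mg/mL protein, made by dounce homogenisation in PBS pH 7.4 with 1 mM MgCl2, was treated with 10 μM compound for 30 min. After 3 min heating across 48°C-58°C, aliquots were pooled, adjusted to 0.5% NP-40 at 4°C and centrifuged at 21,000xg for 90 min. The supernatant was measured by TMTpro 16plex LC-MS/MS with channel sums equalised.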

[2] = compound: Cc1nc(Nc2n[nH]c3c2CN(C(=O)N[C@H](CN(C)C)c2ccccc2)C3(C)C)c2sccc2n1
Summary of the method: as §1

[3] = compound: Cc1nc(Nc2ncc(C(=O)Nc3c(C)cccc3Cl)s2)cc(N2CCN(CCO)CC2)n1 [dasatinib]
Summary of the method: as §1

[4] = compound: Cc1ncc(-c2ccnc(Nc3ccc(S(C)(=O)=O)cc3)n2)n1C(C)C
Summary of the method: as §1

[5] = compound: Cn1cc(-c2ccc3c(c2)CCN3C(=O)Cc2cccc(C(F)(F)F)c2)c2c(N)ncnc21
Summary of the method: as §1

[6] = compound: Cn1cc(CNCC2CCN(c3ncc(C(=O)NO)cn3)CC2)c2ccccc21 [quisinostat]
Summary of the method: as §1

[7] = compound: Cn1cncc1[C@@](N)(c1ccc(Cl)cc1)c1ccc2c(c1)c(-c1cccc(Cl)c1)cc(=O)n2C [tipifarnib]
Summary of the method: as §1

[8] = compound: NC(=O)Nc1cc(-c2cccc(F)c2)sc1C(=O)N[C@H]1CCCNC1
Summary of the method: as §1

[9] = compound: NC(=O)c1cnc(N[C@@H]2CCCC[C@@H]2N)nc1Nc1cccc(-n2nccn2)c1
Summary of the method: as §1

[10] = compound: NC1(c2ccc(-c3nc4ccn5c(=O)[nH]nc5c4cc3-c3ccccc3)cc2)CCC1
Summary of the method: as §1

[11] = compound: NCC(=O)Nc1ccc(-n2nc(C(F)(F)F)cc2-c2ccc3c(ccc4ccccc43)c2)cc1
Summary of the method: as §1

[12] = compound: O=C(CCCCCCC(=O)Nc1ccccc1)NO [vorinostat]
Summary of the method: as §1

[13] = compound: O=C(O)c1ccc2c(c1)nc(Nc1cccc(Cl)c1)c1ccncc12 [silmitasertib]
Summary of the method: as §1

[14] = compound: O=C1NC(=O)C(c2cnc3ccccn23)=C1c1cn2c3c(cc(F)cc13)CN(C(=O)N1CCCCC1)CC2
Summary of the method: as §1

[15] = compound: c1cn2cc(-c3ccc4cn[nH]c4c3)nc(Nc3ccc(N4CCOCC4)cc3)c2n1 [entospletinib]
Summary of the method: as §1

HAUS6 (UniProt Q7Z4H7)
UniProt Q7Z4H7, sequence (Q7Z4H7 whole entry, looked up): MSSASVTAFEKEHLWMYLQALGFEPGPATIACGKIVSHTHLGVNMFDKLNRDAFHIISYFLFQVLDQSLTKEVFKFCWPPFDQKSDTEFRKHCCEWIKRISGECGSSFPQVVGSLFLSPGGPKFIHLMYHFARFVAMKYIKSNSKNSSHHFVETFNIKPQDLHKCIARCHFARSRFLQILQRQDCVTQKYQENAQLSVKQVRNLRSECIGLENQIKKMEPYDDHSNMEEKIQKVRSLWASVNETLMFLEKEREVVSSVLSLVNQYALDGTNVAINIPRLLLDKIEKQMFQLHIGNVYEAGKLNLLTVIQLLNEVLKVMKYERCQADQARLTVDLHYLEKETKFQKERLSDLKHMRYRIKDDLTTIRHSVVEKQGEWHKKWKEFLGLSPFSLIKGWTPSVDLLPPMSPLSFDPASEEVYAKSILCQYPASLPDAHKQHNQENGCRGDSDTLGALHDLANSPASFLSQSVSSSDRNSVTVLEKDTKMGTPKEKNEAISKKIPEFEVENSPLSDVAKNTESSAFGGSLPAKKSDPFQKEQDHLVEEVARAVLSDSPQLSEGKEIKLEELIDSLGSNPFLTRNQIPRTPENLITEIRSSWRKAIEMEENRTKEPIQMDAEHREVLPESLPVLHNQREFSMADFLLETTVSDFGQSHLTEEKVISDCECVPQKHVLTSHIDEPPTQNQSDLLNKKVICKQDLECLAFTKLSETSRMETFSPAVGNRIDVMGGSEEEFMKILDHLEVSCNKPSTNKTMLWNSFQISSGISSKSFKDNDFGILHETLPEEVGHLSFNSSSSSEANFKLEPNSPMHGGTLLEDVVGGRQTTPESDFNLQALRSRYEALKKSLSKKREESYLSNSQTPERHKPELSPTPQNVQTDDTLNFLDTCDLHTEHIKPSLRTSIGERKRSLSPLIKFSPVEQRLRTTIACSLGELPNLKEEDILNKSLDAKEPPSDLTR
log2 fold change [1]: -0.022
log2 fold change [2]: -0.008
log2 fold change [3]: -0.057
log2 fold change [4]: 0.022
log2 fold change [5]: 0.038
log2 fold change [6]: -0.066
log2 fold change [7]: 0.053
log2 fold change [8]: 0.035
log2 fold change [9]: -0.055
log2 fold change [10]: -0.004
log2 fold change [11]: -0.057
log2 fold change [12]: -0.3 (active)
log2 fold change [13]: 0.014
log2 fold change [14]: 0.007
log2 fold change [15]: 0.015

HSPA8 (UniProt E9PK54)
log2 fold change [1]: 0.023
log2 fold change [2]: -0.053
log2 fold change [3]: -0.024
log2 fold change [4]: -0.021
log2 fold change [5]: -0.032
log2 fold change [6]: -0.093
log2 fold change [7]: -0.01
log2 fold change [8]: 0.113
log2 fold change [9]: -0.033
log2 fold change [10]: 0.004
log2 fold change [11]: 0.068
log2 fold change [12]: -0.004
log2 fold change [13]: -0.037
log2 fold change [14]: -0.022
log2 fold change [15]: 0.012

HAUS3 (UniProt Q68CZ6)
UniProt Q68CZ6, sequence (Q68CZ6 whole entry, looked up): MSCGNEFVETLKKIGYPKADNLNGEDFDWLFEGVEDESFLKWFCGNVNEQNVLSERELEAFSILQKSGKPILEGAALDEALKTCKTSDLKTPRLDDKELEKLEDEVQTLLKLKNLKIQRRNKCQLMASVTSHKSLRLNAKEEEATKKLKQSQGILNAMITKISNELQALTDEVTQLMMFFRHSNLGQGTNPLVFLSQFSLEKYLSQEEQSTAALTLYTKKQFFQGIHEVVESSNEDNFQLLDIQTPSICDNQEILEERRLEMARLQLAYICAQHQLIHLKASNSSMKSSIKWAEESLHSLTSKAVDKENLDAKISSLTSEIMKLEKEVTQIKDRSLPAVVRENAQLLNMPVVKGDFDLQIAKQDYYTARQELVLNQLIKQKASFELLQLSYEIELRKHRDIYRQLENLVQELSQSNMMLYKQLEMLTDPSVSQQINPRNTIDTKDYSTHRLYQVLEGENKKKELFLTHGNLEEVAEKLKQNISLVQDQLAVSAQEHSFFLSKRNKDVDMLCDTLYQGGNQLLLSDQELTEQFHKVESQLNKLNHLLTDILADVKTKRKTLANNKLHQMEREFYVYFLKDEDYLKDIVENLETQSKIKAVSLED
log2 fold change [1]: 0.02
log2 fold change [2]: -0.027
log2 fold change [3]: -0.075
log2 fold change [4]: 0.008
log2 fold change [5]: 0.003
log2 fold change [6]: -0.059
log2 fold change [7]: -0.045
log2 fold change [8]: 0.017
log2 fold change [9]: -0.015
log2 fold change [10]: -0.038
log2 fold change [11]: 0.007
log2 fold change [12]: -0.618 (active)
log2 fold change [13]: -0.009
log2 fold change [14]: 0.004
log2 fold change [15]: 0.007

IRAK4 (UniProt Q9NWZ3)
UniProt Q9NWZ3, sequence (Q9NWZ3 whole entry, looked up): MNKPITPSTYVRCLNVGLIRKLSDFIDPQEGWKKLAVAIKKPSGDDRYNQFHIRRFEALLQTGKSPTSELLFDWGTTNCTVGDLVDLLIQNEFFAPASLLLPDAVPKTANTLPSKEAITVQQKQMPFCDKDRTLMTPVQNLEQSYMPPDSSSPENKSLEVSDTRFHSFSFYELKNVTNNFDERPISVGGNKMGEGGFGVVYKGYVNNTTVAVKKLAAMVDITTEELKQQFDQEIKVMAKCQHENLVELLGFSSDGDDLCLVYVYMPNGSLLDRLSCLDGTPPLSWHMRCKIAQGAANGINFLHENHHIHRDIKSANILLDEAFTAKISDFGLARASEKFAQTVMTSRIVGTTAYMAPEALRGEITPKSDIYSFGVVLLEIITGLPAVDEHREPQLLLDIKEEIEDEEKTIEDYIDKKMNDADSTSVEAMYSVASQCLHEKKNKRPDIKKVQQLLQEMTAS
log2 fold change [1]: -0.115
log2 fold change [2]: 0.065
log2 fold change [3]: 0.051
log2 fold change [4]: -0.012
log2 fold change [5]: 0.023
log2 fold change [6]: -0.066
log2 fold change [7]: -0.044
log2 fold change [8]: 0.413 (active)
log2 fold change [9]: 0.028
log2 fold change [10]: 0
log2 fold change [11]: -0.031
log2 fold change [12]: -0.218
log2 fold change [13]: 0.055
log2 fold change [14]: -0.106
log2 fold change [15]: 0.042

HIST2H2BC (UniProt Q6DN03)
UniProt Q6DN03, sequence (Q6DN03 whole entry, looked up): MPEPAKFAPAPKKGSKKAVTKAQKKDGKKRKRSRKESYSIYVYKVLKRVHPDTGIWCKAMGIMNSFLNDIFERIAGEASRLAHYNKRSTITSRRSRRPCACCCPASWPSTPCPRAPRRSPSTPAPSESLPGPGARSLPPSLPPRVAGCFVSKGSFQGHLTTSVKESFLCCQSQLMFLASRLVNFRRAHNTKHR
log2 fold change [1]: 0.003
log2 fold change [2]: -0.021
log2 fold change [3]: 0.051
log2 fold change [4]: -0.01
log2 fold change [5]: -0.079
log2 fold change [6]: -0.014
log2 fold change [7]: 0.037
log2 fold change [8]: 0.016
log2 fold change [9]: -0.01
log2 fold change [10]: 0.058
log2 fold change [11]: 0.018
log2 fold change [12]: 0.133
log2 fold change [13]: -0.098
log2 fold change [14]: -0.019
log2 fold change [15]: -0.062
